{"source": "PubChem BioAssay (Tox21)", "note": "“And” between values parts separate entries of the source, which are not always exact repeats. Equal entries are not always repeated. Results filed as inconclusive are left out. A call without a number means that no potency is given here. The source holds several records for some structures; these can differ, active in one and inactive in another. The source made the active and inactive calls. The call rests on the fitted dose curve; in most records, active means well fitted activation curve with a large enough effect in the repeat runs; inconclusive means weak or mixed curves; inactive means flat fitted curve, though single readings scatter. Potency means the concentration at half of the fitted maximal effect.", "data": [{"assay": "A CellTox Green Cytotoxicity Assay to monitor cytotoxicity in HEK293 cells - 32 hour (AID 1224881); further: nearly all actives have a fitted effect of over 40% in size", "conditions": "CellTox Green fluorescence; series mostly up to 76.8 µM; cytotoxicity increase: at the top concentration", "in_short": "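Read-out: fluorescence of a cell-impermeant cyanine dye staining DNA of dead cells, proportional to cytotoxicity. HEK293, 600 cells/well with reagent, compound (23 nL DMSO) added after 5 h; reads at 0, 8, 16, 24, 32, 40 h.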", "values": [{"compound": "CC1=C(/C=C/C(C)=C/C=C/C(C)=C/CO)C(C)(C)CCC1", "Potency": "inactive"}, {"compound": "CN(C)c1cccc(O)c1", "Potency": "inactive"}, {"compound": "OCC1CCCO1", "note": "(configuration not stated)", "Potency": "inactive"}, {"compound": "CCCCC(CC)C(=O)OCCOCCOCCOC(=O)C(CC)CCCC", "note": "(configuration not stated)", "Potency": "inactive"}, {"compound": "O=S(=O)(O)CCS", "Potency": "inactive"}, {"compound": "Oc1ccc2ccccc2c1", "Potency": "inactive"}, {"compound": "Cc1ccc(C(=O)O)o1", "Potency": "inactive"}, {"compound": "ClC1=C(Cl)C(Cl)(Cl)C(Cl)=C1Cl", "Potency": "17.5 µM (active) and 34.7 µM (active)"}, {"compound": "OC[C@@H](O)[C@H](O)[C@H](O)[C@@H](O)CO", "Potency": "inactive"}, {"compound": "CCOC(=O)/C=C\\C(=O)OCC", "Potency": "inactive"}, {"compound": "CC1=CC[C@H]2C[C@@H]1C2(C)C", "Potency": "inactive"}, {"compound": "O=C(c1ccc(O)cc1)c1ccc(O)cc1O", "Potency": "inactive"}, {"compound": "CCc1ccccc1O", "cytotoxicity increase": "18.2% (inactive)"}, {"compound": "COCC(C)O", "note": "(configuration not stated)", "Potency": "inactive"}, {"compound": "CC(C)NCC(O)COc1cccc2ccccc12", "note": "(configuration not stated)", "Potency": "inactive"}, {"compound": "CCCCCCOC(C)=O", "Potency": "inactive"}, {"compound": "CC(C)n1c(/C=C/[C@@H](O)C[C@@H](O)CC(=O)O)c(-c2ccc(F)cc2)c2ccccc21", "Potency": "inactive"}, {"compound": "c1ccc2ccccc2c1", "Potency": "inactive"}, {"compound": "CC(C)(C)C1CCC(O)CC1", "note": "(configuration not stated)", "Potency": "inactive"}, {"compound": "O=S(=O)(O)c1cc(S(=O)(=O)O)c2c(N=Nc3ccccc3)c(O)ccc2c1", "Potency": "inactive"}, {"compound": "Cn1c([N+](=O)[O-])cnc1COC(N)=O", "Potency": "inactive"}, {"compound": "CCCCCCCCC", "Potency": "inactive"}, {"compound": "Cc1ccc(N)c(S(=O)(=O)O)c1", "Potency": "inactive"}, {"compound": "C=C(C)C(=O)OCCCCCC", "Potency": "inactive"}, {"compound": "Oc1c(Cl)cc(Cl)c(Cl)c1Cl", "Potency": "inactive"}, {"compound": "Cc1cc(O)c2c(c1)C(=O)c1cc(O)cc(O)c1C2=O", "Potency": "inactive"}, {"compound": "Nc1c(S(=O)(=O)O)cc(Br)c2c1C(=O)c1ccccc1C2=O", "Potency": "inactive"}, {"compound": "C=C(C)C(=O)OCC(CC)(COC(=O)C(=C)C)COC(=O)C(=C)C", "Potency": "inactive and 42.9 µM (active)"}, {"compound": "Nc1cc(-c2ccncc2)c[nH]c1=O", "Potency": "inactive"}, {"compound": "CS(=O)(=O)Nc1ccc([N+](=O)[O-])cc1Oc1ccccc1", "Potency": "inactive"}, {"compound": "CCCCC(CC)COC(=O)CCCCCCCC(=O)OCC(CC)CCCC", "note": "(configuration not stated)", "Potency": "54.9 µM (active) and inactive"}, {"compound": "CN(C)c1ccc(C(=N)c2ccc(N(C)C)cc2)cc1", "cytotoxicity increase": "22.5% (inactive)"}, {"compound": "CCCCCCC(C)(C)S", "Potency": "inactive"}, {"compound": "CCOC(=O)C1OC1c1ccccc1", "note": "(configuration not stated)", "Potency": "inactive"}, {"compound": "Clc1ccc(Cl)c(Cl)c1Cl", "Potency": "inactive"}, {"compound": "CNC[C@H](O)[C@@H](O)[C@H](O)[C@H](O)CO", "Potency": "inactive"}, {"compound": "C=C(C)C(=O)OCCC[Si](OC)(OC)OC", "cytotoxicity increase": "3.29% (inactive)"}, {"compound": "CCCCC(CC)COC(=O)/C=C\\C(=O)OCC(CC)CCCC", "note": "(configuration not stated)", "Potency": "inactive"}]}, {"assay": "A CellTox Green Cytotoxicity Assay to monitor cytotoxicity in HepG2 cells - 0 hour (AID 1224882); further: nearly all actives have a fitted effect of over 35% in size", "conditions": "CellTox Green fluorescence; series mostly up to 76.8 µM; cytotoxicity: at the top concentration", "in_short": "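HepG2, 600 cells/well premixed w/ CellTox Green; 5 h settle, 37 C/5% CO2; pintool cpd add (DMSO); 37 C, 40 h; fluorescence read at 0, 8, 16, 24, 32, 40 h.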", "values": [{"compound": "CC1=C(/C=C/C(C)=C/C=C/C(C)=C/CO)C(C)(C)CCC1", "Potency": "inactive"}, {"compound": "NCc1cccc(CN)c1", "Potency": "inactive"}, {"compound": "CN(C)c1cccc(O)c1", "cytotoxicity": "1.47% (inactive)"}, {"compound": "OCC1CCCO1", "note": "(configuration not stated)", "Potency": "inactive"}, {"compound": "CCCCC(CC)C(=O)OCCOCCOCCOC(=O)C(CC)CCCC", "note": "(configuration not stated)", "Potency": "inactive"}, {"compound": "O=S(=O)(O)CCS", "Potency": "inactive"}, {"compound": "Oc1ccc2ccccc2c1", "Potency": "inactive"}, {"compound": "Cc1ccc(C(=O)O)o1", "Potency": "inactive"}, {"compound": "ClC1=C(Cl)C(Cl)(Cl)C(Cl)=C1Cl", "Potency": "inactive"}, {"compound": "OC[C@@H](O)[C@H](O)[C@H](O)[C@@H](O)CO", "Potency": "inactive"}, {"compound": "CCOC(=O)/C=C\\C(=O)OCC", "Potency": "inactive"}, {"compound": "CC1=CC[C@H]2C[C@@H]1C2(C)C", "Potency": "inactive"}, {"compound": "O=C(c1ccc(O)cc1)c1ccc(O)cc1O", "cytotoxicity": "-2.72% (inactive)"}, {"compound": "CCc1ccccc1O", "Potency": "inactive"}, {"compound": "COCC(C)O", "note": "(configuration not stated)", "Potency": "inactive"}, {"compound": "CC(C)NCC(O)COc1cccc2ccccc12", "note": "(configuration not stated)", "Potency": "inactive"}, {"compound": "CCCCCCOC(C)=O", "Potency": "inactive"}, {"compound": "CC(C)n1c(/C=C/[C@@H](O)C[C@@H](O)CC(=O)O)c(-c2ccc(F)cc2)c2ccccc21", "Potency": "inactive"}, {"compound": "c1ccc2ccccc2c1", "Potency": "inactive"}, {"compound": "CC(C)(C)C1CCC(O)CC1", "note": "(configuration not stated)", "Potency": "inactive"}, {"compound": "O=S(=O)(O)c1cc(S(=O)(=O)O)c2c(N=Nc3ccccc3)c(O)ccc2c1", "Potency": "inactive"}, {"compound": "Cn1c([N+](=O)[O-])cnc1COC(N)=O", "Potency": "inactive"}, {"compound": "CCCCCCCCC", "Potency": "inactive"}, {"compound": "Cc1ccc(N)c(S(=O)(=O)O)c1", "Potency": "inactive"}, {"compound": "C=C(C)C(=O)OCCCCCC", "Potency": "inactive"}, {"compound": "Oc1c(Cl)cc(Cl)c(Cl)c1Cl", "Potency": "inactive"}, {"compound": "Cc1cc(O)c2c(c1)C(=O)c1cc(O)cc(O)c1C2=O", "Potency": "inactive"}, {"compound": "Nc1c(S(=O)(=O)O)cc(Br)c2c1C(=O)c1ccccc1C2=O", "Potency": "inactive"}, {"compound": "C=C(C)C(=O)OCC(CC)(COC(=O)C(=C)C)COC(=O)C(=C)C", "Potency": "inactive and 42.9 µM (active)"}, {"compound": "Nc1cc(-c2ccncc2)c[nH]c1=O", "Potency": "inactive"}, {"compound": "CS(=O)(=O)Nc1ccc([N+](=O)[O-])cc1Oc1ccccc1", "Potency": "inactive"}, {"compound": "CCCCC(CC)COC(=O)CCCCCCCC(=O)OCC(CC)CCCC", "note": "(configuration not stated)", "Potency": "54.9 µM (active) and inactive"}, {"compound": "CN(C)c1ccc(C(=N)c2ccc(N(C)C)cc2)cc1", "Potency": "inactive"}, {"compound": "CCCCCCC(C)(C)S", "Potency": "inactive"}, {"compound": "CCOC(=O)C1OC1c1ccccc1", "note": "(configuration not stated)", "Potency": "inactive"}, {"compound": "Clc1ccc(Cl)c(Cl)c1Cl", "Potency": "inactive"}, {"compound": "CNC[C@H](O)[C@@H](O)[C@H](O)[C@H](O)CO", "Potency": "inactive"}, {"compound": "C=C(C)C(=O)OCCC[Si](OC)(OC)OC", "Potency": "inactive"}, {"compound": "CCCCC(CC)COC(=O)/C=C\\C(=O)OCC(CC)CCCC", "note": "(configuration not stated)", "Potency": "inactive"}]}]}
